{"source": "PubChem BioAssay (NCATS)", "key": {"[1]": {"target": "Cellular tumor antigen p53 (Homo sapiens) (UniProt P04637)", "sequence (P04637 whole entry, looked up)": "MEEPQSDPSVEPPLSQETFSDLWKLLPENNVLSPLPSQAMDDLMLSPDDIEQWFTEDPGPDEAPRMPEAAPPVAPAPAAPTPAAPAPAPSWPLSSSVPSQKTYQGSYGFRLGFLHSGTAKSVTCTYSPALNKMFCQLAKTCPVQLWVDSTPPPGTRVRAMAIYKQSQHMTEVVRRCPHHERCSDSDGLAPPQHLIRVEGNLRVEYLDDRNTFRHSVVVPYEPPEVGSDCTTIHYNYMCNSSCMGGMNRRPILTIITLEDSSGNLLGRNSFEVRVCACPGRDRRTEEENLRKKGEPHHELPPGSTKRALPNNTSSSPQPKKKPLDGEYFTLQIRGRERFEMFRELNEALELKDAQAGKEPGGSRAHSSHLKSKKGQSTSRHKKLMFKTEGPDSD", "assay": "Primary qHTS for small molecule compounds that upregulate eGFP-tagged delta133p53alpha (in N-terminal) cells. (AID 2060322); further: nearly all actives have a fitted effect of over 75% in size; further: potency means the concentration at half of the fitted maximal effect; on activation: series mostly up to about 56 µM", "settings": "NCI-H358 eGFP-delta133p53alpha fluorescence, 24 h; activation: active compounds read high", "method_in_brief": "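NCI-H358 cells pre-induced 24 h with 10 ng/ml doxycycline for eGFP-delta133p53alpha, plated dox-free and exposed 24 h at 37C to titrated compounds. Fixed, Hoechst-stained; gated GFP peak intensity by laser scanning cytometry, normalized to DMSO (0%) and 57.5 uM 5-azacytidine (100%).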"}, "[2]": {"target": "Aldehyde dehydrogenase, mitochondrial (Homo sapiens) (UniProt P05091)", "assay": "qHTS for Inhibitors of the Aldehyde Dehydrogenase Family (ALDH2) Primary screen (AID 2061308); further: nearly all actives have a fitted effect of over 55% in size"}, "[3]": {"target": "Retinaldehyde dehydrogenase 3 (Homo sapiens) (UniProt P47895)", "assay": "qHTS for Inhibitors of the Aldehyde Dehydrogenase Family (ALDH1A3) Primary screen (AID 2061315)"}}, "note": "Results filed as inconclusive are left out. Entries that show only a call come without a potency. A number with no mark means an inactive call. Activity calls are given as the source filed them. The call rests on the fitted dose curve; in most records, active means well fitted curve in the direction sought with a large enough effect; inconclusive means small, poorly fitted or top-dose-only effect, or another doubt; inactive means no such curve, though single readings can be large; an effect the other way counts as inactive or inconclusive.", "data": [{"smiles": "O=C(O[C@H]1[C@@H]2C=CO[C@@H](O[C@@H]3O[C@H](CO)[C@@H](O)[C@H](O)[C@H]3O)[C@@H]2[C@@]2(CO)O[C@@H]12)c1ccc(O)cc1", "values": [{"measurement": "activation", "setting": "[1]", "result": 4.58, "unit": "%"}, {"measurement": "Potency", "setting": "[2]", "result": "inactive"}, {"measurement": "Potency", "setting": "[3]", "result": "inactive"}]}, {"smiles": "COc1ccc(S(=O)(=O)n2cnc3cc(C)c(C)cc32)cc1", "values": [{"measurement": "activation", "setting": "[1]", "result": -3.67, "unit": "%"}, {"measurement": "Potency", "setting": "[2]", "result": "inactive"}, {"measurement": "Potency", "setting": "[3]", "result": "inactive"}]}, {"smiles": "CC(=O)Nc1ccc(S(=O)(=O)Nc2cc(C)on2)cc1", "values": [{"measurement": "activation", "setting": "[1]", "result": 11.9, "unit": "%"}, {"measurement": "Potency", "setting": "[2]", "result": "inactive"}, {"measurement": "Potency", "setting": "[3]", "result": "inactive"}]}, {"smiles": "C/C(=C\\C(=O)C(C)C1CCC2C3=C(CCC21C)C1(C)CCC(=O)C(C)(C)C1(O)CC3)C(C)(C)O", "note": "(stereo not drawn)", "values": [{"measurement": "activation", "setting": "[1]", "result": -16.8, "unit": "%"}, {"measurement": "Potency", "setting": "[2]", "result": "inactive"}, {"measurement": "Potency", "setting": "[3]", "result": "inactive"}]}, {"smiles": "O=C(CCC1CCN(Cc2ccccc2)CC1)c1ccc2c(c1)NCCCC2", "values": [{"measurement": "activation", "setting": "[1]", "result": 6.33, "unit": "%"}, {"measurement": "Potency", "setting": "[2]", "result": "inactive"}, {"measurement": "Potency", "setting": "[3]", "result": "inactive"}]}, {"smiles": "CC1=C(C)C(=O)OC(C(C)(O)C2CCC3C4CC=C5CC(OC6OC(COC7OC(CO)C(O)C(O)C7O)C(O)C(O)C6O)CC(O)C5(C)C4CCC32C)C1", "note": "(stereo not drawn)", "values": [{"measurement": "activation", "setting": "[1]", "result": -6.87, "unit": "%"}, {"measurement": "Potency", "setting": "[2]", "result": "inactive"}, {"measurement": "Potency", "setting": "[3]", "result": "inactive"}]}, {"smiles": "CCOc1ncc(S(=O)(=O)N2CCN(CC)CC2)cc1-c1nc2c(CC)n(CCOC)nc2c(=O)[nH]1", "values": [{"measurement": "activation", "setting": "[1]", "result": -9.07, "unit": "%"}, {"measurement": "Potency", "setting": "[2]", "result": "inactive"}, {"measurement": "Potency", "setting": "[3]", "result": "inactive"}]}, {"smiles": "Cc1cccc(N2CCN(C(=O)c3cc(S(=O)(=O)N(C)C)ccc3N3CCCC3)CC2)c1C", "values": [{"measurement": "activation", "setting": "[1]", "result": -4.33, "unit": "%"}, {"measurement": "Potency", "setting": "[2]", "result": "inactive"}, {"measurement": "Potency", "setting": "[3]", "result": "inactive"}]}, {"smiles": "CC/C=C\\CC1C(CC(=O)O)CCC1OC1OC(CO)C(O)C(O)C1O", "note": "(stereo not drawn)", "values": [{"measurement": "activation", "setting": "[1]", "result": 0, "unit": "%"}, {"measurement": "Potency", "setting": "[2]", "result": "inactive"}, {"measurement": "Potency", "setting": "[3]", "result": "inactive"}]}, {"smiles": "CC(C)(O[C@@H]1O[C@H](CO)[C@@H](O)[C@H](O)[C@H]1O)C(OC(=O)/C=C\\c1ccc(O)cc1)C(=O)OCc1ccc(O[C@@H]2O[C@H](CO)[C@@H](O)[C@H](O)[C@H]2O)cc1", "note": "(stereo partly drawn)", "values": [{"measurement": "activation", "setting": "[1]", "result": -8.4, "unit": "%"}, {"measurement": "Potency", "setting": "[2]", "result": "inactive"}, {"measurement": "Potency", "setting": "[3]", "result": "inactive"}]}, {"smiles": "C=CCc1cc(OC)c(OC(C)C(O)c2ccc(O)c(OC)c2)c(OC)c1", "note": "(stereo not drawn)", "values": [{"measurement": "activation", "setting": "[1]", "result": 4.46, "unit": "%"}, {"measurement": "Potency", "setting": "[2]", "result": "inactive"}, {"measurement": "Potency", "setting": "[3]", "result": "inactive"}]}, {"smiles": "C=C1CC(=O)C2OC2(C)CC2OC(=O)C(=C)C2C(O)C1OC(=O)/C(C)=C\\C", "note": "(stereo not drawn)", "values": [{"measurement": "Potency", "setting": "[1]", "result": "16.6 µM (active)"}, {"measurement": "Potency", "setting": "[2]", "result": "inactive"}, {"measurement": "Potency", "setting": "[3]", "result": "inactive"}]}, {"smiles": "CC1=C2CC(C)(C)CC2C(O)C2=C(C1)C(=O)OC2O", "note": "(stereo not drawn)", "values": [{"measurement": "activation", "setting": "[1]", "result": -7.14, "unit": "%"}, {"measurement": "Potency", "setting": "[2]", "result": "inactive"}, {"measurement": "Potency", "setting": "[3]", "result": "inactive"}]}, {"smiles": "COc1cccc(CN(C(=O)CC(C)(C)C)[C@H]2C[C@H](C(=O)N3CCNCC3)N(Cc3ccc4c(c3)OCO4)C2)c1", "values": [{"measurement": "activation", "setting": "[1]", "result": 1, "unit": "%"}, {"measurement": "Potency", "setting": "[2]", "result": "inactive"}, {"measurement": "Potency", "setting": "[3]", "result": "inactive"}]}, {"smiles": "C=C[C@H]1[C@H](O[C@@H]2O[C@H](CO)[C@@H](O)[C@H](O)[C@H]2O)OC=C(C(=O)OC)[C@H]1C[C@@H]1N[C@H](C(=O)O)Cc2c1[nH]c1ccccc21", "values": [{"measurement": "activation", "setting": "[1]", "result": -4.58, "unit": "%"}, {"measurement": "Potency", "setting": "[2]", "result": "inactive"}, {"measurement": "Potency", "setting": "[3]", "result": "inactive"}]}, {"smiles": "CC(=O)OC1[C@H]2[C@@H](C[C@@H](C)[C@@H]3C=CC(=O)[C@@]13C)OC(=O)[C@@H]2C", "note": "(stereo partly drawn)", "values": [{"measurement": "Potency", "setting": "[1]", "result": "21.3 µM (active)"}, {"measurement": "Potency", "setting": "[2]", "result": "inactive"}, {"measurement": "Potency", "setting": "[3]", "result": "inactive"}]}, {"smiles": "C=CC(=O)Nc1cc(Nc2nccc(-c3c[nH]c4ccccc34)n2)c(OC)cc1N(C)CCN(C)C", "values": [{"measurement": "Potency", "setting": "[1]", "result": "10.7 µM (active)"}, {"measurement": "Potency", "setting": "[2]", "result": "inactive"}, {"measurement": "Potency", "setting": "[3]", "result": "inactive"}]}, {"smiles": "C=C(CO)C(=O)O[C@H]1C[C@@]23O[C@@H]2CC/C(=C/[C@H]2OC(=O)C(=C)[C@H]12)CO[C@H]3O", "values": [{"measurement": "activation", "setting": "[1]", "result": 26.8, "unit": "%"}, {"measurement": "Potency", "setting": "[2]", "result": "inactive"}, {"measurement": "Potency", "setting": "[3]", "result": "inactive"}]}, {"smiles": "O=C(O)CCc1cccc(O)c1O[C@@H]1O[C@H](CO)[C@@H](O)[C@H](O)[C@H]1O", "values": [{"measurement": "activation", "setting": "[1]", "result": 0, "unit": "%"}, {"measurement": "Potency", "setting": "[2]", "result": "inactive"}, {"measurement": "Potency", "setting": "[3]", "result": "inactive"}]}, {"smiles": "CC(C)(OC1OC(CO)C(O)C(O)C1O)C1CCC(O)(CO)C2CC(O)C(C)(O)C2C1", "note": "(stereo not drawn)", "values": [{"measurement": "activation", "setting": "[1]", "result": -19.6, "unit": "%"}, {"measurement": "Potency", "setting": "[2]", "result": "inactive"}, {"measurement": "Potency", "setting": "[3]", "result": "inactive"}]}, {"smiles": "CC(C)/C=C1/NC(=O)C(C(C)C)n2c1nc1c(O)cccc1c2=O", "note": "(stereo not drawn)", "values": [{"measurement": "activation", "setting": "[1]", "result": -14.5, "unit": "%"}, {"measurement": "Potency", "setting": "[2]", "result": "inactive"}, {"measurement": "Potency", "setting": "[3]", "result": "inactive"}]}, {"smiles": "C=C(C)C1CCC2(C(=O)O[C@@H]3O[C@H](CO[C@@H]4O[C@H](CO)[C@@H](O)[C@H](O)[C@H]4O)[C@@H](O)[C@H](O[C@@H]4O[C@@H](C)[C@H](O)[C@@H](O)[C@H]4O)[C@H]3O)CCC3(C(=O)O)C(CCC4C5(C)CCC(O)C(C)(C)C5CCC43C)C12", "note": "(stereo partly drawn)", "values": [{"measurement": "activation", "setting": "[1]", "result": -13.7, "unit": "%"}, {"measurement": "Potency", "setting": "[2]", "result": "inactive"}, {"measurement": "Potency", "setting": "[3]", "result": "inactive"}]}, {"smiles": "CCCCc1ccc(NS(=O)(=O)c2ccc(F)cc2)cc1", "values": [{"measurement": "activation", "setting": "[1]", "result": -9.55, "unit": "%"}, {"measurement": "Potency", "setting": "[2]", "result": "inactive"}, {"measurement": "Potency", "setting": "[3]", "result": "inactive"}]}, {"smiles": "COc1ccc(NC(=O)C2C[C@H](C)CC[C@H]2C(C)C)cc1", "note": "(stereo partly drawn)", "values": [{"measurement": "activation", "setting": "[1]", "result": 5.67, "unit": "%"}, {"measurement": "Potency", "setting": "[2]", "result": "inactive"}, {"measurement": "Potency", "setting": "[3]", "result": "inactive"}]}, {"smiles": "C/C=C(\\C)C(=O)O[C@H]1[C@@H](O[C@]2(COC(=O)CC(C)C)O[C@H](COC(=O)C(C)CC)[C@@H](OC(C)=O)[C@@H]2O)O[C@H](COC(C)=O)[C@@H](O)[C@@H]1O", "note": "(stereo partly drawn)", "values": [{"measurement": "activation", "setting": "[1]", "result": 9.16, "unit": "%"}, {"measurement": "Potency", "setting": "[2]", "result": "inactive"}, {"measurement": "Potency", "setting": "[3]", "result": "inactive"}]}, {"smiles": "C[C@@]12C(=O)N(c3ccc(C(=O)Nc4cccc5cccnc45)cc3)C(=O)[C@@H]1[C@@H]1C=C[C@H]2C1", "values": [{"measurement": "activation", "setting": "[1]", "result": 18.3, "unit": "%"}, {"measurement": "Potency", "setting": "[2]", "result": "inactive"}, {"measurement": "Potency", "setting": "[3]", "result": "inactive"}]}]}
